Experimental data published in PubChem BioAssay (NCI).
Values joined by “and” are separate entries in the source; they are usually repeats but may differ in a detail not shown here. Identical values can stand only once. The panel holds about 83,000 compounds, 20% with a hit somewhere; the sample as a whole holds those more often.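 Values shown are percent growth following 48 h exposure of cells in 96-well plates to a single concentration of compound; below 10 was considered active.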 Active and inactive are the calls of the source.

Key:
Experiment in all cases: NCI-60 one-dose screen, 48 h (100 = growth as untreated, 0 = no growth, -100 = all killed)
Conditions in all cases: 10 µM unless noted
MOLT-4 leukemia = test system: MOLT-4 leukemia
SR leukemia = test system: SR leukemia
RPMI-8226 leukemia = test system: RPMI-8226 leukemia
OVCAR-5 ovarian = test system: OVCAR-5 ovarian
OVCAR-4 ovarian = test system: OVCAR-4 ovarian
SK-OV-3 ovarian = test system: SK-OV-3 ovarian
IGROV1 ovarian = test system: IGROV1 ovarian
OVCAR-3 ovarian = test system: OVCAR-3 ovarian
HS 578T breast = test system: HS 578T breast
NCI/ADR-RES ovarian = test system: NCI/ADR-RES ovarian
T-47D breast = test system: T-47D breast
BT-549 breast = test system: BT-549 breast
MDA-MB-435 melanoma = test system: MDA-MB-435 melanoma
SW-620 colon = test system: SW-620 colon
MCF7 breast = test system: MCF7 breast
HCT-116 colon = test system: HCT-116 colon
HCC-2998 colon = test system: HCC-2998 colon
KM12 colon = test system: KM12 colon
OVCAR-8 ovarian = test system: OVCAR-8 ovarian

Measured: growth

CC[C@H](C)[C@H](NC(=O)c1cnccn1)C(=O)N(C)[C@H](C[C@@H](OC(C)=O)c1nc(C(=O)N[C@@H](Cc2ccccc2)C[C@H](C)C(=O)OC)cs1)C(C)C
active: OVCAR-3 ovarian -10.2% | BT-549 breast -7.25% | MDA-MB-435 melanoma -37.6% | HCT-116 colon -9.21% | KM12 colon 3.34%
inactive: MOLT-4 leukemia 17.9% | SR leukemia 15.9% | RPMI-8226 leukemia 22.5% | OVCAR-5 ovarian 42.4% | OVCAR-4 ovarian 45.9% | SK-OV-3 ovarian 20.6% | IGROV1 ovarian 32% | HS 578T breast 11.9% | NCI/ADR-RES ovarian 14.4% | T-47D breast 61.2% | SW-620 colon 23.6% | MCF7 breast 15.5% | HCC-2998 colon 22.3%

CCOC(=O)c1cncn1C(C)c1ccccc1 (stereo not drawn)
inactive: MOLT-4 leukemia 94.5% | SR leukemia 90.2% | RPMI-8226 leukemia 105% | OVCAR-8 ovarian 102% | OVCAR-5 ovarian 105% | IGROV1 ovarian 107% | OVCAR-3 ovarian 109% | HS 578T breast 97.2% | NCI/ADR-RES ovarian 109% | T-47D breast 105% | BT-549 breast 100% | MDA-MB-435 melanoma 108% | SW-620 colon 115% | MCF7 breast 114% | HCT-116 colon 106% | HCC-2998 colon 118% | KM12 colon 104%

COC1C(O)CC(OC2CC(Oc3cc4cc5c(c(O)c4c(O)c3C)C(=O)[C@@H](OC3CC(OC4CC(OC6CC(C)(O)C(OC(C)=O)C(C)O6)C(O)C(C)O4)C(O)C(C)O3)[C@H]([C@H](OC)C(=O)[C@@H](O)[C@@H](C)O)C5)OC(C)C2OC(C)=O)OC1C (stereo partly drawn)
inactive: SK-OV-3 ovarian 12.2%
active: MOLT-4 leukemia 1.77% | SR leukemia 1.63% | RPMI-8226 leukemia -30.8% | OVCAR-5 ovarian -67% | OVCAR-4 ovarian 4.26% | IGROV1 ovarian -23.8% | OVCAR-3 ovarian -9.73% | NCI/ADR-RES ovarian -33.9% | T-47D breast -7.93% | BT-549 breast -68.3% | MDA-MB-435 melanoma -100% | SW-620 colon -16.1% | MCF7 breast -18.4% | HCT-116 colon 0.84% | KM12 colon -34.6%

Oc1ccc(O)c(Cl)c1
inactive: MOLT-4 leukemia 65.6% and 105% | SR leukemia 70.4% and 94.5% | RPMI-8226 leukemia 28.5% and 91.1% | OVCAR-5 ovarian 112% and 113% | OVCAR-4 ovarian 107% and 104% | SK-OV-3 ovarian 108% and 105% | IGROV1 ovarian 107% and 108% | OVCAR-3 ovarian 79.6% and 97.8% | HS 578T breast 93.5% and 97.7% | NCI/ADR-RES ovarian 102% and 97.3% | T-47D breast 89.1% | MDA-MB-435 melanoma 102% and 109% | SW-620 colon 112% and 115% | MCF7 breast 86% and 96.7% | HCT-116 colon 102% and 109% | HCC-2998 colon 110% and 88.1% | KM12 colon 100% and 102%

CC1(C)N=C(N)N=C(N)N1c1ccc(CCC(=O)Nc2ccc(S(=O)(=O)F)cc2)cc1
inactive: MOLT-4 leukemia 26.1% | SR leukemia 15.7% | RPMI-8226 leukemia 34.4% | OVCAR-5 ovarian 34% | OVCAR-4 ovarian 92.8% | SK-OV-3 ovarian 67.8% | IGROV1 ovarian 25.8% | OVCAR-3 ovarian 96.7% | HS 578T breast 82% | NCI/ADR-RES ovarian 117% | T-47D breast 88.9% | BT-549 breast 58.7% | MDA-MB-435 melanoma 20.8% | SW-620 colon 25.8% | MCF7 breast 24.9% | HCT-116 colon 12.3% | HCC-2998 colon 42.3% | KM12 colon 13.3%

CC/C(Cc1ccccc1)=C(\c1ccc(OCCN2CCCC2)cc1)c1ccc(OC(=O)NCc2ccccc2)cc1
active: SR leukemia -28.2% | RPMI-8226 leukemia -6.25% | SW-620 colon -44.1% | MCF7 breast -11.1% | HCT-116 colon -34.2%
inactive: MOLT-4 leukemia 11.7% | OVCAR-5 ovarian 75.9% | OVCAR-4 ovarian 59.9% | SK-OV-3 ovarian 91.9% | IGROV1 ovarian 40% | OVCAR-3 ovarian 78.4% | HS 578T breast 69.5% | NCI/ADR-RES ovarian 88.1% | T-47D breast 21.2% | BT-549 breast 77.9% | MDA-MB-435 melanoma 53.6% | HCC-2998 colon 83.1% | KM12 colon 45.7%

CC[C@H](C)[C@H](NC(=O)[C@H]1CCCCN1C)C(=O)N(C)[C@H](C[C@@H](OC(C)=O)c1nc(C(=O)N[C@@H](Cc2ccccc2)C[C@H](C)C(=O)O)cs1)C(C)C
inactive: MOLT-4 leukemia 12.8% | RPMI-8226 leukemia 34.1% | OVCAR-5 ovarian 57.7% | OVCAR-4 ovarian 52.6% | SK-OV-3 ovarian 12.3% | HS 578T breast 25.3% | NCI/ADR-RES ovarian 12.2% | T-47D breast 70.5% | SW-620 colon 35.2% | MCF7 breast 14.6% | HCC-2998 colon 13.7%
active: SR leukemia 2.65% | OVCAR-3 ovarian -4.44% | BT-549 breast -37.2% | MDA-MB-435 melanoma -10.9% | HCT-116 colon 5.71% | KM12 colon 0.294%

N#CC(N)c1ccccc1 (stereo not drawn)
inactive: MOLT-4 leukemia 108% | SR leukemia 101% | RPMI-8226 leukemia 99% | OVCAR-5 ovarian 101% | OVCAR-4 ovarian 110% | SK-OV-3 ovarian 115% | OVCAR-3 ovarian 106% | HS 578T breast 98.5% | NCI/ADR-RES ovarian 108% | T-47D breast 114% | BT-549 breast 96.3% | MDA-MB-435 melanoma 98.3% | MCF7 breast 111% | HCT-116 colon 96.4% | HCC-2998 colon 113% | KM12 colon 103%

CC(=O)OC1CC2(O)C(CCC3(C)C(c4ccc(=O)oc4)CCC32O)C2(C)CCC(OC3OC(CO)C(O)C(O)C3O)C=C12 (stereo not drawn)
active: MOLT-4 leukemia -19.6% | SR leukemia -15.3% | RPMI-8226 leukemia -23.3% | OVCAR-5 ovarian -73.5% | OVCAR-4 ovarian -64.4% | SK-OV-3 ovarian -13.9% | IGROV1 ovarian -26.5% | OVCAR-3 ovarian -100% | HS 578T breast -11.3% | NCI/ADR-RES ovarian -61.6% | T-47D breast -9.39% | BT-549 breast -85.4% | MDA-MB-435 melanoma -90.2% | SW-620 colon -67.4% | MCF7 breast -23.4% | HCT-116 colon -94.3% | HCC-2998 colon -63.3% | KM12 colon -97.8%

CCCC1CCCCC12C(=O)NC(=O)NC2=O (stereo not drawn)
inactive: MOLT-4 leukemia 110% and 97.1% | SR leukemia 91.8% | RPMI-8226 leukemia 95.9% | OVCAR-5 ovarian 97.8% and 107% | OVCAR-4 ovarian 94.1% and 104% | SK-OV-3 ovarian 94.7% and 106% | IGROV1 ovarian 111% | OVCAR-3 ovarian 106% and 105% | HS 578T breast 91.8% and 106% | NCI/ADR-RES ovarian 99.6% and 104% | T-47D breast 93.2% and 87.8% | BT-549 breast 112% and 98.9% | MDA-MB-435 melanoma 99.1% and 108% | SW-620 colon 94.9% and 106% | MCF7 breast 98.6% and 99.9% | HCT-116 colon 109% and 94.4% | HCC-2998 colon 103% and 96.6% | KM12 colon 98.1% and 107%

Cc1ccc(S(=O)(=O)n2cc([C@@]3(O)C[C@H](CSC#N)OC3=O)c3ccccc32)cc1
inactive: SR leukemia 49% | RPMI-8226 leukemia 16.3% | OVCAR-5 ovarian 83.9% | OVCAR-4 ovarian 75.7% | SK-OV-3 ovarian 99.6% | IGROV1 ovarian 71.6% | OVCAR-3 ovarian 54.8% | HS 578T breast 44.4% | NCI/ADR-RES ovarian 82.2% | BT-549 breast 70.9% | MDA-MB-435 melanoma 63.3% | SW-620 colon 36.1% | MCF7 breast 23.6% | HCT-116 colon 45.6% | HCC-2998 colon 25.1% | KM12 colon 68.7%
active: MOLT-4 leukemia 7.16%

C[C@]12CC[C@H]3[C@@H](CC=C4c5nc(N)sc5CC[C@@]43C)[C@@H]1CC[C@@H]2O
inactive: MOLT-4 leukemia 103% | SR leukemia 91.6% | RPMI-8226 leukemia 103% | OVCAR-8 ovarian 99.5% | OVCAR-5 ovarian 107% | IGROV1 ovarian 114% | OVCAR-3 ovarian 99.6% | HS 578T breast 105% | NCI/ADR-RES ovarian 102% | T-47D breast 92.2% | BT-549 breast 99.5% | MDA-MB-435 melanoma 92.9% | SW-620 colon 90.1% | MCF7 breast 104% | HCT-116 colon 92.1% | HCC-2998 colon 98.4% | KM12 colon 102%

C[C@]12CC[C@H](O)C[C@@H]1CC[C@@H]1[C@@H]2CC[C@]2(C)OC(=O)CC[C@@H]12
inactive: MOLT-4 leukemia 113% | SR leukemia 125% | RPMI-8226 leukemia 102% | OVCAR-8 ovarian 85.6% | OVCAR-5 ovarian 93.7% | IGROV1 ovarian 93.1% | OVCAR-3 ovarian 99% | HS 578T breast 111% | NCI/ADR-RES ovarian 101% | BT-549 breast 88.2% | MDA-MB-435 melanoma 102% | SW-620 colon 115% | MCF7 breast 96.8% | HCT-116 colon 88.6% | HCC-2998 colon 102% | KM12 colon 92.5%

O=c1[nH]c(=O)n(Cl)c(=O)n1Cl
inactive: MOLT-4 leukemia 113% and 104% | SR leukemia 102% and 113% | RPMI-8226 leukemia 82.1% | OVCAR-5 ovarian 102% and 96.2% | OVCAR-4 ovarian 115% and 109% | IGROV1 ovarian 124% and 96.9% | OVCAR-3 ovarian 111% and 110% | HS 578T breast 106% and 99.9% | NCI/ADR-RES ovarian 115% and 96.8% | T-47D breast 112% and 95.3% | BT-549 breast 108% and 110% | MDA-MB-435 melanoma 102% and 114% | SW-620 colon 105% and 110% | MCF7 breast 108% and 86% | HCT-116 colon 113% and 99.4% | HCC-2998 colon 123% and 96% | KM12 colon 101% and 107%

CC1=C([Te]c2ccccc2)C(=O)c2ccccc2C1=O
inactive: MOLT-4 leukemia 31.4% | SR leukemia 21.4%
active: RPMI-8226 leukemia -32.9% | OVCAR-8 ovarian -15.9% | OVCAR-5 ovarian -72.3% | IGROV1 ovarian -21.5% | OVCAR-3 ovarian -77.5% | HS 578T breast -22.4% | NCI/ADR-RES ovarian -23.1% | BT-549 breast -30.7% | MDA-MB-435 melanoma -3.36% | SW-620 colon -88.2% | MCF7 breast -77.3% | HCT-116 colon -40.5% | HCC-2998 colon -66.4% | KM12 colon -60.7%

COC(=O)CCP(CCC(=O)OC)c1ccccc1
inactive: MOLT-4 leukemia 113% | SR leukemia 106% | RPMI-8226 leukemia 113% | OVCAR-8 ovarian 105% | OVCAR-4 ovarian 103% | SK-OV-3 ovarian 101% | IGROV1 ovarian 110% | OVCAR-3 ovarian 107% | HS 578T breast 114% | NCI/ADR-RES ovarian 106% | BT-549 breast 90% | MDA-MB-435 melanoma 97.2% | SW-620 colon 105% | MCF7 breast 97.6% | HCT-116 colon 97.6% | HCC-2998 colon 104% | KM12 colon 111%
